Values without a mark were called inactive. The source made the active and inactive calls.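 Rule for the calls, unless noted: active = luciferase signal above three times the same-plate solvent-only control wells; inactive = the rest.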

Mitogen-activated protein kinase 7 (Homo sapiens), sequence (Q13164 whole entry, looked up, the tested form may be a part): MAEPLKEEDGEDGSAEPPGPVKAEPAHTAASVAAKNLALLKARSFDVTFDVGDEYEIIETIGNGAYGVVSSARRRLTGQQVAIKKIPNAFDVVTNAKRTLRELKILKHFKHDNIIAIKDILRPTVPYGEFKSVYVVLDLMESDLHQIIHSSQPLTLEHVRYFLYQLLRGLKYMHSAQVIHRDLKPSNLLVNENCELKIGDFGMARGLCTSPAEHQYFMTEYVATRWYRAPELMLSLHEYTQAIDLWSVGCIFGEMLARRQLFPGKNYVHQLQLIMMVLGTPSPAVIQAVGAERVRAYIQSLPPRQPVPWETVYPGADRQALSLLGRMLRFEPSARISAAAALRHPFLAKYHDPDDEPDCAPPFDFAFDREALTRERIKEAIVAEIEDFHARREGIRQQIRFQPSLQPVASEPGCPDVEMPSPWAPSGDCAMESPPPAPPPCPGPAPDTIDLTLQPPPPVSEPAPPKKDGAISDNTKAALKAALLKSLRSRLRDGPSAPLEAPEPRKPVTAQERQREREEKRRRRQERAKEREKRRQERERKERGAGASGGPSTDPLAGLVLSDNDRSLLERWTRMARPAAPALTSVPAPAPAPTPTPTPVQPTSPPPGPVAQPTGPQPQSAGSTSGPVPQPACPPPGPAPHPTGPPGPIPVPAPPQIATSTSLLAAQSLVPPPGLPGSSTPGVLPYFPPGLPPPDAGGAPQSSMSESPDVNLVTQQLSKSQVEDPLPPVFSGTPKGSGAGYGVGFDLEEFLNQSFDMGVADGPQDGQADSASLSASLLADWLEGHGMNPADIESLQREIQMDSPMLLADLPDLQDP
NAD(+) hydrolase SARM1 (Homo sapiens), sequence (Q6SZW1 whole entry, looked up): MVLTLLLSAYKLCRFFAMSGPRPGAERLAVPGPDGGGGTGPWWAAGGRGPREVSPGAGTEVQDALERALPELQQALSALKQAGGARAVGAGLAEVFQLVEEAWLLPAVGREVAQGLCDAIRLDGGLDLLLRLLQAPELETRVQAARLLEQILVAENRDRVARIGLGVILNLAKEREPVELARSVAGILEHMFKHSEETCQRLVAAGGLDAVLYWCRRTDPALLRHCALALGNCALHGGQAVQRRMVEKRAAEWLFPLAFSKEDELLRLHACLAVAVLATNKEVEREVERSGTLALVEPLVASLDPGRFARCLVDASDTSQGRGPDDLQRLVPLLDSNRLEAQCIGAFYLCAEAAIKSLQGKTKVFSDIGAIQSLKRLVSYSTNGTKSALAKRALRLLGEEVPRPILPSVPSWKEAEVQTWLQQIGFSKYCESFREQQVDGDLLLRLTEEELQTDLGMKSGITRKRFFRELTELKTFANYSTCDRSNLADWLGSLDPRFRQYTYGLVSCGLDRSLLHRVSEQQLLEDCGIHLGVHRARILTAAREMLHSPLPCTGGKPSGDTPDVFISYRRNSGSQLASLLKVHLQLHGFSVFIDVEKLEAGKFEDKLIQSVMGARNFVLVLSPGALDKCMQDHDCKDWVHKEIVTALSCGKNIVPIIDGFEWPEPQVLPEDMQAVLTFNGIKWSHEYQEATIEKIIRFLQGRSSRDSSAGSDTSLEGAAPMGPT

One experiment has as its target NAD(+) hydrolase SARM1 (Homo sapiens) (UniProt Q6SZW1). Kind of experiment: blocking NAD cleavage by SARM1 SAM-TIR – cell lysate, NAD-Glo luminescence (AID 1508614;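 active = compound whose remaining NAD level is above about 45 nM, limit read from the data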;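 note: higher remaining NAD means stronger inhibition of SARM1 NADase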). The settings on record: SAM-TIR HEK293T lysate NADase, at 1 µM, stronger effect = higher value.
In the case of `NC(=O)c1cnccn1`, the remaining NAD was 10 nM.

For the compound `CN(C)CCc1c[nH]c2ccc(C[C@H]3COC(=O)N3)cc12`, the remaining NAD was 10 nM.

Regarding `COc1ccccc1OCC(O)COC(N)=O` (stereo not drawn), the remaining NAD was 10 nM.

As for `COC(=O)Nc1nc2ccc(C(=O)c3ccccc3)cc2[nH]1`, the remaining NAD is 10 nM.

Turning to `CCn1cc(C(=O)O)c(=O)c2cc(F)c(N3CCN(C)CC3)cc21`, the remaining NAD was 10 nM.

With `Cn1cnc([N+](=O)[O-])c1Sc1ncnc2nc[nH]c12`, the remaining NAD is 10 nM.

For the compound `c1ccc2[nH]c(-c3cscn3)nc2c1`, the remaining NAD was 10 nM.

Take `Cc1onc(-c2c(Cl)cccc2Cl)c1C(=O)N[C@@H]1C(=O)N2[C@@H]1SC(C)(C)[C@@H]2C(=O)O`: the remaining NAD is 10 nM.

Consider `Clc1ccc2c(c1)C(N1CCNCC1)=Nc1ccccc1O2`, for which the remaining NAD was 10 nM.

Take `CO[C@@]1(NC(=O)Cc2cccs2)C(=O)N2C(C(=O)O)=C(COC(N)=O)CS[C@@H]21`: the remaining NAD is 10 nM.

Consider `CCc1cccc2c3c([nH]c12)C(CC)(CC(=O)O)OCC3` (stereo not drawn), for which the remaining NAD is 10 nM.

With `CC(C)(C)NCC(O)COc1cccc2c1C[C@H](O)[C@H](O)C2` (stereo partly drawn), the remaining NAD was 10 nM.

With `O=S(=O)(O)CCS`, the remaining NAD is 10 nM.

On to `O=c1[nH]cc(F)c(=O)[nH]1`, for which the remaining NAD was 10 nM.

A further experiment has as its target Mitogen-activated protein kinase 7 (Homo sapiens) (UniProt Q13164). Kind of experiment: Gal4-ERK5 driven luciferase induction – cell-based, HTS, primary screen (AID 1508626).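 Note: luciferase driven by Gal4-ERK5 fusion binding five Gal4 sites before minimal TATA.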 The note with it: HeLa Gal4-ERK5 transactivation, 18 h, at 5 µM, stronger effect = higher value.
With `OCCN1CCN(CCCN2c3ccccc3Sc3ccc(C(F)(F)F)cc32)CC1`, the luciferase signal is 28 AU.

With `NS(=O)(=O)c1cc2c(cc1Cl)NC=NS2(=O)=O`, the luciferase signal was 52 AU.

As to `O=C1C(CCS(=O)c2ccccc2)C(=O)N(c2ccccc2)N1c1ccccc1` (stereo not drawn), the luciferase signal was 104 AU.

Regarding `Cc1ccc(-c2cc(C(F)(F)F)nn2-c2ccc(S(N)(=O)=O)cc2)cc1`, the luciferase signal was 28 AU.

As for `CN[C@H]1CC[C@@H](c2ccc(Cl)c(Cl)c2)c2ccccc21`, the luciferase signal was 48 AU.

Consider `Cc1ccccc1C(OCCN(C)C)c1ccccc1` (stereo not drawn), for which the luciferase signal is 40 AU.

Consider `CCc1nc(N)nc(N)c1-c1ccc(Cl)cc1`, for which the luciferase signal was 104 AU.

Take `COc1cc2nc(N(C)CCCNC(=O)C3CCCO3)nc(N)c2cc1OC` (stereo not drawn): the luciferase signal was 28 AU.

Take `CN(C)CCOC(c1ccc(Cl)cc1)c1ccccn1` (stereo not drawn): the luciferase signal is 88 AU.

In the case of `N[C@@H](C(=O)N[C@@H]1C(=O)N2C(C(=O)O)=C(Cl)CS[C@H]12)c1ccccc1`, the luciferase signal was 32 AU.

As to `Nc1ncn([C@@H]2O[C@H](CO)[C@@H](O)[C@H]2O)c(=O)n1`, the luciferase signal was 60 AU.

As to `NCc1ccc(S(N)(=O)=O)cc1`, the luciferase signal is 92 AU.

Turning to `Cc1ncc([N+](=O)[O-])n1CC(C)O` (stereo not drawn), the luciferase signal was 40 AU.

In the case of `Cc1ccc(C)c(OCCCC(C)(C)C(=O)O)c1`, the luciferase signal was 128 AU.

With `CN1CCCC(n2nc(Cc3ccc(Cl)cc3)c3ccccc3c2=O)CC1` (stereo not drawn), the luciferase signal was 88 AU.

Consider `NS(=O)(=O)c1cc2c(cc1C(F)(F)F)NC(Cc1ccccc1)NS2(=O)=O` (stereo not drawn), for which the luciferase signal was 36 AU.

In the case of `COC1=CC(=O)C[C@@H](C)[C@]12Oc1c(Cl)c(OC)cc(OC)c1C2=O`, the luciferase signal is 104 AU.

On to `Cc1cn([C@H]2C[C@H](N=[N+]=[N-])[C@@H](CO)O2)c(=O)[nH]c1=O`, for which the luciferase signal was 44 AU.

Consider `CN(CCOc1ccc(CC2SC(=O)NC2=O)cc1)c1ccccn1` (stereo not drawn), for which the luciferase signal is 72 AU.

`COc1ccc(OC)c(C(O)CNC(=O)CN)c1` (stereo not drawn): the luciferase signal was 124 AU.

As for `OC(CCN1CCCC1)(c1ccccc1)C1CCCCC1` (stereo not drawn), the luciferase signal was 44 AU.

In the case of `NC(=O)N1c2ccccc2CC(=O)c2ccccc21`, the luciferase signal was 56 AU.

Regarding `CCCNCC(O)COc1ccccc1C(=O)CCc1ccccc1` (stereo not drawn), the luciferase signal is 116 AU.

In the case of `C/C=C/C(=O)N(CC)c1ccccc1C`, the luciferase signal was 64 AU.

Regarding `CCCCCCNC(=O)n1cc(F)c(=O)[nH]c1=O`, the luciferase signal is 32 AU.

For the compound `NC(=O)c1cnccn1`, the luciferase signal is 48 AU.

`CN(C)CCc1c[nH]c2ccc(C[C@H]3COC(=O)N3)cc12`: the luciferase signal is 32 AU.

As for `COc1ccccc1OCC(O)COC(N)=O` (stereo not drawn), the luciferase signal is 56 AU.

As to `COC(=O)Nc1nc2ccc(C(=O)c3ccccc3)cc2[nH]1`, the luciferase signal was 28 AU.

On to `CCn1cc(C(=O)O)c(=O)c2cc(F)c(N3CCN(C)CC3)cc21`, for which the luciferase signal is 56 AU.

Take `Cn1cnc([N+](=O)[O-])c1Sc1ncnc2nc[nH]c12`: the luciferase signal is 408 AU (active).

For the compound `c1ccc2[nH]c(-c3cscn3)nc2c1`, the luciferase signal was 12 AU.

Take `Cc1onc(-c2c(Cl)cccc2Cl)c1C(=O)N[C@@H]1C(=O)N2[C@@H]1SC(C)(C)[C@@H]2C(=O)O`: the luciferase signal was 36 AU.

With `Clc1ccc2c(c1)C(N1CCNCC1)=Nc1ccccc1O2`, the luciferase signal was 32 AU.

With `CO[C@@]1(NC(=O)Cc2cccs2)C(=O)N2C(C(=O)O)=C(COC(N)=O)CS[C@@H]21`, the luciferase signal was 108 AU.

As to `CCc1cccc2c3c([nH]c12)C(CC)(CC(=O)O)OCC3` (stereo not drawn), the luciferase signal is 164 AU.

As to `CC(C)(C)NCC(O)COc1cccc2c1C[C@H](O)[C@H](O)C2` (stereo partly drawn), the luciferase signal was 100 AU.

Consider `O=S(=O)(O)CCS`, for which the luciferase signal is 20 AU.

On to `O=c1[nH]cc(F)c(=O)[nH]1`, for which the luciferase signal was 80 AU.

(Values after PubChem BioAssay.)
